From PubChem
MCF10A rereplic – A quantitative high throughput screen for small molecules that induce DNA re-replication in MCF 10a normal breast cells | MCF 10A DNA re-replication, Hoechst nuclear intensity, 48 h | Potency, µM (titrated, usually from 46.1 µM), inactives show top-dose activity, positive = re-replication, most hits filed as activators | 350,000 tested, 2.9% active | AID 624296, 2012; also: % of control where 0% means no effect; nearly all actives have a fitted effect of over 50% in size
SW480 rereplic – A quantitative high throughput screen for small molecules that induce DNA re-replication in SW480 colon adenocarcinoma cells; 340,000 tested, 1.8% active; Potency, µM (highest dose often 46.1 µM), for inactives: top-dose re-replication activation, most hits filed as activators; AID 624297, 2012; SW480 DNA re-replication, Hoechst DNA content imaging, 48 h; also: % of control where 0% means no effect; nearly all actives have a fitted effect of over 55% in size
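Per well, 250 cells were exposed to pinned compound for 48 hr. Nuclear DNA was visualised with Hoechst (40 min, 37 C) and total object intensity recorded by fluorescence scanning.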
HT1080 IDH1KD tx – qHTS for induction of synthetic lethality in tumor cells producing 2HG: qHTS for the HT-1080-IDH1KD cell line. HT-1080 IDH1 knockdown viability, ATP luminescence, 48 h. Potency, µM (highest dose often 46.1 µM), for the others: top-dose activity, negative = toxicity, usual class: cytotoxic. 360,000 tested, 2% active;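 also: 0% = DMSO wells and -100% = cell-free medium wells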
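Assay cells: HT-1080 with IDH1 knockdown, 750 per well, RPMI/5% FBS. Exposure: 48 h at 37 °C following 2 h pre-incubation. Read: CellTiter-Glo luminescence; fitted concentration-response, curve class assigned.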
KB-V1 cytotox – qHTS assay for MDR1-selective chemotherapeutics: Primary screen using the drug-selected MDR subline cells KB-V1; KB-V1 MDR cells viability, CellTiter-Glo, 72 h; Potency, µM (doses to about 46.1 µM), most hits filed as cytotoxic; 400,000 tested, 3.4% active; also: % is scaled to controls: 0 for no effect and ±100 for the full control effect; nearly all actives have a fitted effect of over 60% in size
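Following 72 h at 37 degrees C with compound, KB-V1 cell viability was read by CellTiter-Glo luminescence, medium being phenol-red-free DMEM plus 10% FBS; concentration-response parameters came from normalized, curve-fitted qHTS data.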
KB-3-1 cytotox – qHTS assay for MDR1-selective chemotherapeutics: Primary screen using the parental adenocarcinoma cell KB-3-1; KB-3-1 viability, CellTiter-Glo ATP luminescence, 72 h; Potency, µM (titrated, usually from 46.1 µM), most hits filed as cytotoxic; 400,000 tested, 1.4% active; also: % is scaled to controls: 0 for no effect and ±100 for the full control effect; nearly all actives have a fitted effect of over 60% in size
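72 h, 37 °C compound treatment of KB-3-1 parental cells; CellTiter-Glo added, 10 min, luminescence read. Data corrected against DMSO-only plates and normalized before curve fitting.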
HT1080NT lethal – qHTS for induction of synthetic lethality in tumor cells producing 2HG: qHTS for the HT-1080-NT fibrosarcoma cell line; HT-1080-NT fibrosarcoma viability, CellTiter-Glo ATP luminescence, 48 h; Potency, µM (top dose mostly 46.1 µM), for the others: at the highest dose activity, negative = less viability, usual class: cytotoxic; 360,000 tested, 1.6% active; AID 686970, 2013;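 also: NT is the 2HG producing partner of a matched IDH1 knockdown line; 0% = DMSO-treated cells and -100% = media-only wells without cells; nearly all actives have a fitted effect of over 55% in size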
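Fibrosarcoma NT cells, 750 per well in 5% FBS RPMI, were exposed to compound for 48 hours. Viability: CellTiter-Glo luminescence.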
An asterisk follows results filed as active; [ ] = dose if it differs, or a comment. In the library only some 8% were active in any assay of this set; here they are far more common. Calls follow the shape of the dose curve; as a rule, active = well fitted curve in the direction sought with a large enough effect; inconclusive = small, poorly fitted or top-dose-only effect, or another doubt; inactive = no such curve, though single readings can be large; an effect the other way counts as inactive or inconclusive. Potency is read from the fitted curve at half-maximal effect.

For O=C(Nc1nnc(Cc2ccccc2)s1)c1ccccc1 the results were MCF10A rereplic inconclusive, SW480 rereplic 3%[1.84 µM], HT1080 IDH1KD tx -10%, KB-V1 cytotox inactive, KB-3-1 cytotox inactive and HT1080NT lethal -2%.
Screening Cc1cc(=O)[nH]c(N=N/C(=N/Nc2ccc(O)cc2)c2ccccc2)n1 returned MCF10A rereplic inconclusive, SW480 rereplic -2%[9.22 µM], HT1080 IDH1KD tx inconclusive, KB-V1 cytotox inactive, KB-3-1 cytotox inconclusive and HT1080NT lethal -19%.
Screening CC(C)(C)c1cc(OC(=O)c2ccncc2)ccc1O returned MCF10A rereplic 15%, SW480 rereplic -2%, HT1080 IDH1KD tx 0%, KB-V1 cytotox inactive, KB-3-1 cytotox inactive and HT1080NT lethal 1%.
COc1ccc(OCCOc2ccc(S(=O)(=O)N3CCCC3)cc2[N+](=O)[O-])cc1 was read as MCF10A rereplic 19%, SW480 rereplic 2%, HT1080 IDH1KD tx -1%, KB-V1 cytotox 15µM*, KB-3-1 cytotox inconclusive and HT1080NT lethal -2%.
Screening O=C(Nc1cccc2ccccc12)/C(=C/c1ccc([N+](=O)[O-])cc1)NC(=O)c1ccccc1 returned MCF10A rereplic 3%, SW480 rereplic 6%, HT1080 IDH1KD tx -10%, KB-V1 cytotox 4.6µM*, KB-3-1 cytotox inactive and HT1080NT lethal -3%.
Screening O=C(CSc1ccccc1)N1CCN(C(=O)c2ccco2)CC1 returned MCF10A rereplic inconclusive, SW480 rereplic -9%, HT1080 IDH1KD tx 10%, KB-V1 cytotox inactive, KB-3-1 cytotox inactive and HT1080NT lethal 20%.
`COc1ccccc1NC(=O)Nc1ccc2c(c1)CCC2` gave MCF10A rereplic 2%, SW480 rereplic -4%, HT1080 IDH1KD tx 5%, KB-V1 cytotox inactive, KB-3-1 cytotox inactive and HT1080NT lethal 3%.
For CCN1C(=O)CC(c2ccccc2)N(C2CCCC2)c2nc(Nc3ccc(C(=O)NC4CCN(C)CC4)cc3OC)ncc21 (centres undefined) the results were MCF10A rereplic inconclusive, SW480 rereplic 12%, HT1080 IDH1KD tx 23µM*, KB-V1 cytotox inconclusive, KB-3-1 cytotox 18µM* and HT1080NT lethal inconclusive.
`COCCn1c(SCC(=O)N2CCCC2)nnc1-c1ccoc1C` gave MCF10A rereplic -7%, SW480 rereplic 4%, HT1080 IDH1KD tx 4%, KB-V1 cytotox inactive, KB-3-1 cytotox inactive and HT1080NT lethal 1%.
Cc1c2ccncc2cc2c1[nH]c1ccccc12 was read as MCF10A rereplic 16µM*, SW480 rereplic 23µM*, HT1080 IDH1KD tx 13µM*, KB-V1 cytotox inconclusive, KB-3-1 cytotox inconclusive and HT1080NT lethal 18µM*.
Screening O=C(Nc1cccnc1)c1ccc(COc2ccccc2Br)o1 returned MCF10A rereplic 21µM*, SW480 rereplic inconclusive, HT1080 IDH1KD tx 10µM*, KB-V1 cytotox inconclusive, KB-3-1 cytotox 16µM* and HT1080NT lethal 4.5µM*.
`Cc1nn(C(=O)c2ccccc2)c(C)c1Sc1ccc(Cl)cc1` gave KB-V1 cytotox 7.3µM* and KB-3-1 cytotox inconclusive.
Screening Cc1ccc2cc(CN(C(=O)c3ccco3)c3ccccc3)c(=O)[nH]c2c1 returned MCF10A rereplic 1%, SW480 rereplic -1%, HT1080 IDH1KD tx -1%, KB-V1 cytotox inactive, KB-3-1 cytotox inactive and HT1080NT lethal -1%.
`CCOC(=O)c1c(NC(=O)CN2CCN(C)CC2)sc(C(=O)Nc2ccccc2)c1C` gave MCF10A rereplic 21%, SW480 rereplic -17%, HT1080 IDH1KD tx 23µM*, KB-V1 cytotox inactive, KB-3-1 cytotox inactive and HT1080NT lethal inconclusive.
CCOc1ccc(NC(=S)Nc2cccc3cnccc23)cc1 was read as MCF10A rereplic 0%, SW480 rereplic -7%, HT1080 IDH1KD tx -2%, KB-V1 cytotox 15µM*, KB-3-1 cytotox inactive and HT1080NT lethal -5%.
Screening CCCCCn1c(CNC(=O)c2cccs2)nc2ccccc21 returned MCF10A rereplic 28%, SW480 rereplic 6%, HT1080 IDH1KD tx 8%[9.24 µM], KB-V1 cytotox inactive, KB-3-1 cytotox inactive and HT1080NT lethal 13µM*.
Cc1cccc(Cn2c(COc3ccc(Cl)cc3)nc3ccccc32)c1 was read as KB-V1 cytotox inactive and KB-3-1 cytotox inactive.
O=C(c1ccc(N2CCCCC2)c([N+](=O)[O-])c1)N(Cc1ccccc1)c1ccccn1 was read as MCF10A rereplic 21%, SW480 rereplic 0%, HT1080 IDH1KD tx -5%, KB-V1 cytotox inactive, KB-3-1 cytotox inactive and HT1080NT lethal 0%.
Screening COCCN(C(=O)CSc1nnc(-c2ccc(Cl)cc2)o1)c1c(N)n(CC(C)C)c(=O)[nH]c1=O returned MCF10A rereplic 4%, SW480 rereplic 0%, HT1080 IDH1KD tx 1% and HT1080NT lethal -2%.
`O=C(NCc1cccnc1)C(=O)NCC(c1ccco1)N1CCOCC1` (centres undefined) gave MCF10A rereplic 9%, SW480 rereplic 13%, HT1080 IDH1KD tx 11%, KB-V1 cytotox inactive, KB-3-1 cytotox inactive and HT1080NT lethal 18%.
Screening Cc1ccc(-c2noc(C3CCCN(C(=O)c4ccccc4Br)C3)n2)cc1 (centres undefined) returned MCF10A rereplic 16%, SW480 rereplic -4%, HT1080 IDH1KD tx inconclusive, KB-V1 cytotox 18µM*, KB-3-1 cytotox inconclusive and HT1080NT lethal -28%.
CC(=O)N(c1ccc(Cl)cc1)C1SC(=O)N(c2ccc(C)cc2)C1=O (centres undefined) was read as HT1080 IDH1KD tx 18% and HT1080NT lethal 9%.
For O=C(Nc1c2c(nc3ccccc13)CCCC2)c1ccccc1Cl the results were MCF10A rereplic 0%, SW480 rereplic 7.3µM*, HT1080 IDH1KD tx 5%, KB-V1 cytotox inactive, KB-3-1 cytotox inactive and HT1080NT lethal 8%.
For CCc1cccc(CC)c1NC(=O)c1c(C)oc2ccc(O)c(CN3CCOCC3)c12 the results were KB-V1 cytotox inactive and KB-3-1 cytotox inactive.
